# Test results: PubChem BioAssay (NCATS)
# Inconclusive results are not listed. Values without a mark were called inactive. The source made the active and inactive calls. The call rests on the fitted dose curve; in most records, active means well fitted cell-killing curve with a large enough effect; inconclusive means small, poorly fitted or top-dose-only effect; inactive means flat fitted curve, though single readings scatter.
# Test: qHTS of pediatric cancer cell lines to identify multiple opportunities for drug repurposing: Primary screen for Rh18 cells (AID 1347102); further: nearly all actives have a fitted effect of over 65% in size
# Conditions: Rh18 rhabdomyosarcoma viability, CellTiter-Glo luminescence, 48 h; series mostly up to 46 µM; activity change, negative = cytotoxic: at the top concentration
# Text: Drug repurposing or repositioning has been offered as a strategy for drug development in oncology programs. This approach has special potential for childhood cancers and other rare or orphan diseases, where the expected return on new drug development has been a disincentive to pharmaceuticals.
# In this project we exploit the poly-pharmacology of drugs to discover new indications via phenotypic screening of a panel of 19 well-characterized cell lines derived from solid tumors seen in children and adolescents. The goal is to identify approved drugs with previously unrecognized anticancer properties that has the potential to reveal new mechanisms and biological processes involved in carcinogenesis or drug resistance. We employed a titration-based paradigm (quantitative high-throughput screening or qHTS), where all compounds were tested at multiple concentrations for their effect on cell viability. Concentration-response curves (CRCs) were derived directly from the primary screen, and both potency and efficacy values were used to identify compounds with robust bioactivity profiles. We screened the NIH Chemical Genomics Center (NCGC) Pharmaceutical Collection (NPC) and Mechanism Interrogation Plate (MIPE) small molecule collections of approved and investigational compounds against these cell lines; and measured metabolically active cells after 48 hours of compound treatment as a proxy for cell viability.
# Assay Submitter: Nathalia J. Martinez, National Center for Advancing Translational Sciences, National Institutes of Health, Rockville, MD, USA; email: natalia.martinez@nih.gov
# [1] Shen, M et al. Quantitative high-throughput phenotypic screening of pediatric cancer cell lines identifies multiple opportunities for drug repurposing. Oncotarget 2017 Dec 19;9(4):4758-4772. PMID 29435139.
# The cells were obtained from University of North Carolina (UNC), Pediatric Preclinical Testing Program (PPT), and Coriell Institute (CI).
# qHTS cell viability assay:
# Cells were assayed in growth media at a density of 500-1,000 cells/well. Five microliters of cells were dispensed into 1,536-well, white, solid-bottom, TC-treated plates (Greiner Bio One) using a multidrop dispenser and incubated at 37 degrees C, 5% CO2, under a humidified atmosphere for 5 hours. Twenty-three nanoliters of compounds and controls (neutral control DMSO or positive control bortezomib at final concentration of 2.3 µM) were subsequently transferred by Kalypsys pintool. For primary screens, the MIPE collection was tested at 11-point dilutions (final concentrations range from 0.78 nM to 46 µM) and the NPC collection at 8-point dilutions (final concentrations range from 0.59 nM to 46 µM). Compounds tested in follow-up screens were assayed at 11-point dilutions. Cells were incubated for 48 hours, followed by addition of 3 µL of CellTiter-Glo (Promega). After a 15 min incubation at room temperature, samples were analyzed for luminescence intensity using a ViewLux High-throughput CCD imager equipped with clear filters.
# On the % scale 0 is the no-effect control and ±100 the full control effect; potency means the concentration at half of the fitted maximal effect.
Compound,"activity change, negative = cytotoxic",Potency
CCc1nc(-c2cccc(C)c2)c(-c2ccnc(NC(=O)c3ccccc3)c2)s1,-21.3%,
OCc1ccccc1O[C@@H]1O[C@H](CO)[C@H](O)[C@H](O)[C@H]1O,1.05%,
CC(C)OC(=O)[C@H](C)N[P@](=O)(OC[C@H]1O[C@@H](n2ccc(=O)[nH]c2=O)[C@](C)(F)[C@H]1O)Oc1ccccc1,7.27%,
CC(C)(O)[C@H]1CC[C@@](C)([C@H]2[C@@H](O)C[C@@]3(C)[C@@H]4C[C@H](O[C@@H]5O[C@H](CO)[C@@H](O)[C@H](O)[C@@H]5O)[C@H]5C(C)(C)[C@@H](O[C@@H]6OC[C@@H](O)[C@H](O)[C@@H]6O)CC[C@@]56C[C@@]46CC[C@]23C)O1,6.59%,
CC(C=CC(=O)NO)=C[C@@H](C)C(=O)c1ccc(N(C)C)cc1,,0.526 µM (active)
CC(=O)C1=C(O)C=C2Oc3c(C(C)=O)c(O)c(C)c(O)c3C2(C)C1=O (stereo not given),-8.89%,
COc1ccnc2[nH]cc(C(=O)C(=O)N3CCN(C(=O)c4ccccc4)C[C@@H]3C)c12,22%,
CCN(C(=O)c1c(O)c2c(Cl)cccc2n(C)c1=O)c1ccccc1,7.08%,
C[C@@H]1CC[C@@]2(OC1)OC1CC3C4CC=C5CC(O)CCC5(C)C4CCC3(C)C1[C@@H]2C (stereo not given in full),12.4%,
CO[C@@H]1[C@@H](O)[C@H](O)[C@@H](n2c3c(Cl)cccc3c3c4c(c5c6cccc(Cl)c6[nH]c5c32)C(=O)NC4=O)O[C@@H]1CO,,2.09 µM (active)
O=C(C=Cc1ccc(CN(CCO)CCc2c[nH]c3ccccc23)cc1)NO,,0.105 µM (active)
C=CC(=O)N1CCc2ccc(-n3c(=O)ccc4cnc5ccc(-c6cnn(C)c6)cc5c43)cc21,,8.33 µM (active)
C[C@H]1C[C@H]2[C@@H]3CCC4=CC(=O)C=C[C@]4(C)[C@@H]3C(=O)C[C@]2(C)[C@@]1(O)C(=O)CO,0.679%,
COc1ccc(S(=O)(=O)Nc2cccnc2Nc2ccc(O)cc2)cc1,-16.6%,
O=C(CCCCCCC(=O)Nc1cccnc1)NO,,4.69 µM (active)
C[C@@H]1C(=O)O[C@H]2CC34[C@H]5C[C@@H](C(C)(C)C)C36[C@H](OC(=O)[C@@H]6O)O[C@@]4(C(=O)O5)[C@]21O (stereo not given in full),-13.5%,
COc1cccc2c1C(=O)c1c(O)c3c(c(O)c1C2=O)C[C@@](O)(C(=O)CO)C[C@@H]3O[C@H]1C[C@H](N)[C@H](OC2CCCCO2)[C@H](C)O1 (stereo not given in full),19.6%,
c1ccc2c(Oc3nc(Nc4ccc(N5CCOCC5)cc4)c4ncn(C5CCCCC5)c4n3)cccc2c1,-1.36%,
COC1=C(OC)C(=O)C(CC=C(C)CCC=C(C)CCC=C(C)CCC=C(C)CCC=C(C)CCC=C(C)CCC=C(C)CCC=C(C)CCC=C(C)CCC=C(C)C)=C(C)C1=O,7.89%,
OCC(O)C(O)C(O)CO (stereo not given),4.95%,

Compound,"activity change, negative = cytotoxic",Potency
O=C(Nc1cccc(Nc2ncc(Br)c(NCCc3cnc[nH]3)n2)c1)N1CCCC1,,9.35 µM (active)
O=c1[nH]c(=O)n([C@H]2C[C@@H](O)[C@@H](CO)O2)cc1C=CBr,12.3%,
CCN(CC)Cc1ccc2cc(COC(=O)Nc3ccc(C(=O)NO)cc3)ccc2c1,,0.743 µM (active)
C[C@H](CCC(=O)O)[C@H]1CC[C@H]2[C@@H]3[C@H](O)C[C@@H]4C[C@H](O)CC[C@]4(C)[C@@H]3CC[C@]12C,5.76%,
Nc1nc2c(c(=O)[nH]1)N(C=O)[C@H](CNc1ccc(C(=O)N[C@@H](CCC(=O)O)C(=O)O)cc1)CN2,7.7%,
O=C(O)C[C@H](O)C[C@H](O)C=Cc1c(C2CC2)nc2ccccc2c1-c1ccc(F)cc1,,4.69 µM (active)
CN1CCc2c(c3ccccc3n2Cc2ccc(C(=O)NO)cc2)C1,,18.7 µM (active)
CN[C@H](CC(C)C)C(=O)N[C@H]1C(=O)N[C@@H](CC(N)=O)C(=O)N[C@@H]2C(=O)N[C@H]3C(=O)N[C@H](C(=O)N[C@H](C(=O)O)c4cc(O)cc(O)c4-c4cc3ccc4O)[C@H](O)c3ccc(c(Cl)c3)Oc3cc2cc(c3O[C@@H]2O[C@H](CO)[C@@H](O)[C@H](O)[C@@H]2O[C@H]2C[C@](C)(N)[C@H](O)[C@H](C)O2)Oc2ccc(cc2Cl)[C@H]1O,7.77%,
C[C@H](CCC(=O)O)[C@H]1CCC2C3C[C@H](O)[C@@H]4C[C@H](O)CC[C@]4(C)C3CC[C@@]21C (stereo not given in full),6.98%,
C=C(C)[C@@H]1CC[C@]2(C)CC[C@]3(C)[C@H](CC[C@@H]4[C@@]5(C)CC[C@H](O)C(C)(C)[C@H]5CC[C@]43C)[C@@H]12,27%,
COC[C@H](NC(=O)c1cnc(C)s1)C(=O)N[C@@H](COC)C(=O)N[C@@H](Cc1ccccc1)C(=O)[C@@]1(C)CO1,,0.187 µM (active)
C=CCNc1c(O)cc2c(O)c1C[C@@H](C)C[C@H](OC)[C@@H](O)[C@@H](C)C=C(C)[C@H](OC(N)=O)[C@@H](OC)C=CC=C(C)C(=O)N2,,0.935 µM (active)
COc1cc(O)c2c(c1)C1OC1C[C@H](O)[C@H](O)C(=O)C=CC[C@H](C)OC2=O (stereo not given in full),,16.6 µM (active)
CC(C)(N)c1ccc(-c2nc3ccccc3nc2-c2ccccc2)cc1,,20.9 µM (active)
O=C(C=CC#Cc1cccc(NS(=O)(=O)c2ccccc2)c1)NO,,1.66 µM (active)
OCCN1C[C@H](O)[C@@H](O)[C@H](O)[C@@H]1CO,11.5%,
CC1(C)[C@H](O[C@H]2O[C@H](C(=O)O)[C@@H](O)[C@H](O)[C@H]2O[C@@H]2O[C@H](C(=O)O)[C@@H](O)[C@H](O)[C@H]2O)CC[C@@]2(C)[C@H]1CC[C@]1(C)[C@H]2C(=O)C=C2[C@H]3C[C@@](C)(C(=O)O)CC[C@]3(C)CC[C@]21C,23.2%,
C[N+](C)([O-])CCNc1ccc(NCC[N+](C)(C)[O-])c2c1C(=O)c1c(O)ccc(O)c1C2=O,10.4%,
C[C@@H](Oc1ccc2[nH]nc(C=Cc3cnn(CCO)c3)c2c1)c1c(Cl)cncc1Cl,,5.9 µM (active)
CN(N=O)C(=O)N[C@H]1C(O)OC(CO)[C@@H](O)[C@H]1O (stereo not given in full),8.79%,
